An excerpt weighted towards active compounds, which were near 7.3% of everything screened.
HEK293 tox: HEK 293 cell cytotoxicity | 6.6% of 94,000 active | Potency, µM (series often up to 115 µM), for the others: at the highest dose activity change, negative = cytotoxicity, hits mostly inhibitors | AID 1345083 | HEK 293 viability, ATP luminescence (CellTiter-Glo), 48-72 h; further: potency means the concentration at half of the fitted maximal effect; nearly all actives have a fitted effect of over 60% in size
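Cytotoxicity was scored by loss of ATP-coupled luminescence (CellTiter-Glo) in HEK 293 cells. Compound treatment ran 48 or 72 hr at 37 degree Celsius, 5% CO2, 95% humidity.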
Luciferase inh: inhibitors of firefly (Photinus pyralis) luciferase; AID 1347043; 2.5% of 76,000 active; purified P. pyralis luciferase, luminescence, biochemical; P08659; Potency, µM (series often up to 115 µM), actives largely listed as inhibitors; further: potency means the concentration at half of the fitted maximal effect; nearly all actives have a fitted effect of over 65% in size
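Biochemical qHTS: compound (6-point titration) added to 10uM D-luciferin plus 10uM ATP in Tris acetate pH 7.5 buffer with Mg, Tween-20 and BSA, then purified enzyme at 10nM; light output imaged.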
SNCA expr inhib: SNCA gene expression inhibition | HEK-293 SNCA-luciferase knock-in, luminescence, 24 h | Potency, µM (series often up to 57.2 µM), inactives show top-dose activity change, negative = inhibition, actives largely listed as inhibitors | 0.17% of 140,000 active | AID 1671194;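 further: potency means the concentration at half of the fitted maximal effect; plate controls were DMSO cells for no effect and cell-free wells for full effect; nearly all actives have a fitted effect of over 45% in size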
HEK293 viab: reduces viability of HEK-293 SNCA reporter cells. HEK-293-SNCA-luc viability, GF-AFC fluorescence, 24 h. Potency, µM (series often up to 57.1 µM), for inactives: at the highest dose activity change, negative = cytotoxicity, usual class: cytotoxic. 0.12% of 150,000 active. AID 1671193;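 further: potency means the concentration at half of the fitted maximal effect; 0% = DMSO-treated cells and -100% = medium-only wells without cells; nearly all actives have a fitted effect of over 30% in size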
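Cytotoxicity counterscreen: after 24 h compound treatment of genome-edited SNCA-luciferase HEK-293 cells, live-cell protease substrate GF-AFC read by fluorescence after 30 min; activity scaled between DMSO (0%) and medium-only (-100%), curves Hill-fitted.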
3T3 cytotox: NIH 3T3 cell cytotoxicity; NIH 3T3 viability, CellTiter-Glo ATP luminescence, 48-72 h; Potency, µM (series often up to 96.7 µM), without a hit: at the highest dose activity change, negative = cytotoxicity, actives largely listed as inhibitors; 4.3% of 94,000 active; AID 1345082; further: potency means the concentration at half of the fitted maximal effect; nearly all actives have a fitted effect of over 55% in size
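Cells were seeded at 400 per well, treated with pin-transferred compound, and kept 48 or 72 hr at 37 °C before CellTiter-Glo addition and luminescence imaging of cellular ATP.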
IP6K1 inhibitor: blocks human inositol hexakisphosphate kinase 1; IP6K1 kinase, ADP-Glo luminescence, 2 h; active compounds read low; Q92551; AID 1645851; activity change, % (series mostly up to about 58 µM); 0.81% of 140,000 active; in the data active means activity change below about -25%
Target sequence (Q92551 whole entry, looked up): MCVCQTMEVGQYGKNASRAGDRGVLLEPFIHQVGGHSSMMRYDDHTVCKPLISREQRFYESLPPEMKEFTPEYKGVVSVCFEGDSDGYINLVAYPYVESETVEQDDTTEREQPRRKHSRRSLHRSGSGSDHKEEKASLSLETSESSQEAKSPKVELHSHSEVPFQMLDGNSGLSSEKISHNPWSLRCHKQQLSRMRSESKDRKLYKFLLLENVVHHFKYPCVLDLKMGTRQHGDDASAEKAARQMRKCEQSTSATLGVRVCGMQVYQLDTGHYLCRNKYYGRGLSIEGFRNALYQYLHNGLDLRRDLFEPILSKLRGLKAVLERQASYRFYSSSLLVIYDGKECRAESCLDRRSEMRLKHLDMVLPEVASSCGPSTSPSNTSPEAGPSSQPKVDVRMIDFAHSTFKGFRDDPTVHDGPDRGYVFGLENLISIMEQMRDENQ
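ADP-Glo luminescence measures ADP made by human IP6K1 during a 2 h RT reaction with ATP/IP6 (mix at 1.3 mM/130 uM); top library doses 57.5 and 19.1 uM final.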
* = called active by the depositor; i = inactive; u = inconclusive; x = no result given; [ ] = remark or other dose. Unless noted, the call rests on the fitted dose curve; in most records, active means well fitted curve in the direction sought with a large enough effect; inconclusive means small, poorly fitted or top-dose-only effect, or another doubt; inactive means no such curve, though single readings can be large; an effect the other way counts as inactive or inconclusive. Unless noted, on the % scale 0 is the no-effect control and ±100 the full control effect.

SMILES	HEK293 tox	Luciferase inh	SNCA expr inhib	HEK293 viab	3T3 cytotox	IP6K1 inhibitor
CC1=C[C@@H](CNC(=O)CN(C)C)[C@H](C(C)C)C[C@H]1Cc1nnc(-c2ccccc2F)o1	u	i	u	u	32µM*	16
O=c1[nH]nc(Sc2ncc([N+](=O)[O-])s2)n1-c1ccc2c(c1)OCCO2	x	x	u	24µM*	x	x
Cc1cc(C)cc(-c2ccc(C=O)cc2)c1	126µM*	x	25%[87.6 µM]	3%[87.6 µM]	u	-6
COc1ccc(OC)c(CN2CCCn3nc(C)c(-c4cccnc4N4CCOCC4)c32)c1	-29%	i	51%	-6%	u	10
COc1cccc(-c2ccc(C(=O)N3CCC(C(=O)NCc4ccc(F)cc4)CC3)cc2)c1	u	x	8%	0%[12.5 µM]	u	0
C#CCNC(=O)c1nc(-c2ccc(Cl)cc2Cl)c2ccccn12	u	x	u	-13%	u	10
CO[C@H]1C(=O)N(C(C)C)[C@H]1C1CCN(C(=O)Cn2ccc(C)n2)CC1	0%	25µM*	108%	-7%	-1%	20
FC(F)(F)c1ccc2nc([C@H]3CCN(C4CCCCC4)C3)[nH]c2c1	u	56µM*	48%[87.6 µM]	-22%[87.6 µM]	89µM*	7
COc1ccc(CN2CCC3(CC2)OC(=O)N(Cc2ccccc2C#N)C3(C)c2ccccc2)cc1O (configuration not stated)	45µM*	i	7%	-9%	u	-1
COCCNC(=O)c1ccc2nnc(-c3cccc([S+](C)(=O)[O-])c3)n2c1	i	x	-14%	-2%	-14%	8
CN1CCC(NC[C@H]2O[C@H](Cc3cc(-c4cccc(O)c4)on3)CC[C@@H]2O)CC1	0%[172 µM]	i	1%[87.6 µM]	-6%[87.6 µM]	-2%[174 µM]	0
COCCNC(=O)C1CCCN1Cc1cccc(-c2ccc(C)c(Cl)c2)c1 (configuration not stated)	40µM*	x	x	x	35µM*	16
c1ccc(N2CCN(c3cc4c(cn3)CN(Cc3ccncc3)CCN4)CC2)nc1	79µM*	i	-2%[87.6 µM]	-10%[87.6 µM]	-27%[138 µM]	-18
Cc1ncc(CO)c(CN2CCCCC23Cc2ccccc2CNC3=O)c1O (configuration not stated)	-3%	x	-14%	3%	-5%	-12
Clc1ccccc1C1(c2ccnc(C3CCCC3)n2)CCNCC1	u	i	u	u	32µM*	0
COC(=O)[C@@H]1Cc2c([nH]c3ccccc23)[C@H]2C[C@@H](NC3CC3)C[C@@H](c3ccc(F)cc3)N21	8.9µM*	i	28µM*	u	28µM*	-5
CCc1ccc(NC(=O)C2CCN(C(=O)c3nnn4cc(C)[nH]c(=O)c34)CC2)cc1	13%	u	2%	5%	i	8
O=C(Nc1cnc(-c2cccc(Cl)c2)nc1)C1CCCO1 (configuration not stated)	u	2.8µM*	-30%	0%	-26%	9
CCC(=O)N1CCN(C2CCN(Cc3ccccn3)C2=O)CC1 (configuration not stated)	u	i	23%	5%	-7%	26
CC1CCC2(CC1)NC(=O)N(CC(=O)Nc1ccc(F)c(Cl)c1)C2=O (configuration not stated)	-27%	i	1%	-5%	-8%	3
Cc1nn(-c2ccccc2)c2c1C(C1CC1)N(C1CCN(C(=O)c3ccccc3Cl)C1)C2=O (configuration not stated)	35µM*	x	x	x	22µM*	-3
O=C(c1ccc(Cl)cc1Cl)N1CCN(c2cc(-c3ccccc3)[nH]n2)CC1	20µM*	i	-15%	-12%	32µM*	1
COc1ccccc1C(=O)N1c2ncnn2C2(CCCCC2)[C@@H]2CCCC[C@@H]21	x	x	-4%	2%	x	-15
Clc1cccc(-c2noc(-c3ccc(NCC4COCCO4)nc3)n2)c1 (configuration not stated)	-33%	1µM*	43%	-13%	-28%	15
O=C(Nc1ccc([C@H]2OCC(=O)N(Cc3cccnc3)[C@@H]2CO)cc1)c1cc(F)cc(F)c1	u	i	16%	17%	u	3
SMILES	HEK293 tox	Luciferase inh	SNCA expr inhib	HEK293 viab	3T3 cytotox	IP6K1 inhibitor
CC(=O)N1CCCn2nc(C)c(-c3ccccc3OCc3ccccc3)c21	u	i	-20%[87.6 µM]	6%[87.6 µM]	u	9
CCC(=O)N1CCc2cc(Br)cc(S(=O)(=O)CCC(=O)N3CCN(c4ccc(OC)cc4)CC3)c21	x	x	-22%	-1%	x	-8
O=C(NCc1ccccc1)C1CCN(C(=O)c2ccc(-c3cncnc3)cc2)CC1	i	x	16%	3%	-27%	-2
CCc1ccc(N2CC(c3noc(-c4sccc4C)n3)CC2=O)cc1 (configuration not stated)	79µM*	i	-19%	9%	u	8
Cc1cc(=O)n(CC(=O)Nc2ccc(Cl)cc2)c(N2CCC(C)CC2)n1	40µM*	i	-20%	-28%	u	26
Cc1cc(OCCN(C)C)c(C)c2c1CC[C@@H]([C@H](C)C(=O)NCc1cccs1)C2	56µM*	i	-18%[87.6 µM]	u	63µM*	8
COc1ccc(NC(=O)N2Cc3[nH]cnc3C[C@H]2c2nc(-c3ccc(OC)cc3)no2)cc1	-9%	u	-7%	u	u	10
NC(=O)[C@H](Cc1ccc(O)cc1)NC(=O)C1=C[C@@H](NC(=O)c2ccc(F)c(Cl)c2)[C@@H](O)[C@H](O)C1	-7%	i	18%	-2%	0%	8
COc1cccc(-c2ccc(C(=O)N3CCC(NC(=O)Nc4ccc(Cl)cc4)CC3)cc2)c1	10µM*	x	-31%	2%[12.5 µM]	28µM*	5
COc1cccc(C(=O)N2CC[C@@H]3CN(S(C)(=O)=O)[C@@H]3C2)c1C	4%	i	u	-4%[12.5 µM]	4%	12
Cn1c2c(c3ccccc31)CN(C(=O)Nc1cccc(Br)c1)CC2	u	u	-23%	4%	32µM*	-1
O=C(Nc1cnc(-c2cccc(Cl)c2)nc1)c1ccccc1F	-2%	1µM*	72%	-1%	4%	10
O=C(C1CCCN1[S+](=O)([O-])c1cccc(C(F)(F)F)c1)N1CCC(c2ccccc2)CC1 (configuration not stated)	25µM*	x	u	-28%	35µM*	-5
CN1CCOc2c(C(=O)NCCC(N)=O)cc(-c3ccccc3)cc21	0%[172 µM]	i	8%[87.6 µM]	-13%[87.6 µM]	u	-10
Cc1ccccc1C(=O)N1CCN(c2cc(-c3ccc(Cl)cc3)[nH]n2)CC1	u	i	u	-15%	u	-12

Assay outcomes (PubChem BioAssay)
